# Assay outcomes as filed in PubChem BioAssay.
# Most compounds without a hit are left out; they make up all but 1.6% or so of the library.
# KCNQ2 enhance – KCNQ2 (rat) channel potentiation | O88943 | CHO-K1 KCNQ2, FluxOR thallium flux fluorescence; stronger effect = higher value | B-score at 10 µM | 0.54% of 310,000 active | AID 2239;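 active = fluorescence ratio B-score at least 3 SD of library B-scores, with initial fluorescence B-score within 3 of them, cut at about 5.3 in these data; same plate scores as AID 2156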;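 note: B-score of peak minus minimum over baseline fluorescence ratio after K+ and Tl+ stimulus; positive B-score means potentiation of KCNQ2 with more thallium influx and brighter signal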
# KCNQ2 block – KCNQ2 (rat) channel inhibition; CHO-K1 KCNQ2, FluxOR thallium flux, 20 min; stronger effect = lower value; AID 2156; 1.1% of 310,000 active; B-score at 10 µM; O88943;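 active = fluorescence ratio B-score at most minus 3 library SDs, with starting brightness B-score within 2 library SDs, cut at about -5.5 in these data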
# KCNQ2 inh conf – confirmation of rat KCNQ2 potassium channel inhibitors; shares compounds with KCNQ2 block; KCNQ2-expressing cells, thallium flux, inhibition; stronger effect = lower value; activity change, negative = inhibition, % at 10 µM; 57% of 1,000 active; AID 493025;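 note: 0% = vehicle wells and values are ratio percent relative to vehicle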
# KCNQ1 spec – KCNQ2 inhibitor that also affects human KCNQ1 channel; 15% of 1,000 active; KCNQ1-expressing cells, FluxOR thallium flux fluorescence; stronger effect = lower value; AID 493026; shares compounds with KCNQ2 block; activity change, negative = inhibition, % at 10 µM;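 active = activity change at least 3 SD of negative controls below their mean in both duplicate wells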;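 note: CHO cells stably transfected with KCNQ1 and depolarized by potassium stimulus; peak minus minimum fluorescence over baseline after thallium addition; 0% = vehicle negative control and -100% = blank without thallium stimulus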
# CHO Tl ctr – counter-screen for KCNQ2 inhibitors: effect in parental CHO cells. shares compounds with KCNQ2 block. thallium flux counter-screen; stronger effect = lower value. activity change, % at 10 µM. 14% of 1,000 active. AID 493029;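 note: 0% = vehicle negative controls with stimulus buffer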
# Kir21 conf inh – confirmation of mouse Kir2.1 potassium channel inhibitors; AID 2032; Kir2.1-expressing cells, FluxOR thallium flux fluorescence; stronger effect = lower value; 41% of 2,300 active; shares compounds with KCNQ2 enhance; Tl flux remaining, % of negative control (stronger effect = lower value), % at 10 µM;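 active = Primary-screen hit whose thallium flux fell at least 3 control SD below untreated wells in both duplicates, with normal baseline fluorescence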;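 note: 0% = blank wells without stimulus and 100% = stimulated no-compound controls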
# HEK293 Tl flux – parental HEK293 activity in Kir2.1 inhibitor counter-screen; shares compounds with KCNQ2 enhance; FluxOR signal as % of negative control (100 = no effect), % at 10 µM; parental HEK293 cells, FluxOR thallium flux fluorescence; 0% = unstimulated blank wells; 19% of 2,300 active;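 active = dye signal at least 3 control SD above or below untreated wells in both duplicates, raw fluorescence within 3, either direction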;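 note: percent is based on the flux ratio of peak minus minimum fluorescence over baseline F0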
# CHO-K1 Tl ctr – alters thallium flux in parental CHO-K1 cells, KCNQ2 counter-screen; shares compounds with KCNQ2 enhance; FluxOR thallium flux fluorescence; zero = vehicle mean+3SD, 100% = vehicle-minus-blank window; activity increase over 3SD of controls, % at 10 µM; 43% of 1,200 active;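 active = signal rise of at least 3 SD above the untreated control mean, in both duplicate wells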;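 note: counter screen of KCNQ2 potentiator hits so any rise reflects channel-independent effects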
# KCNQ1 pot spec – selectivity of KCNQ2 potentiators: effect on human KCNQ1; shares compounds with KCNQ2 enhance; CHO KCNQ1 stable, FluxOR thallium flux fluorescence; beyond 3SD, as % of vehicle-control signal; activation over 3SD threshold, % at 10 µM; 28% of 1,200 active;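 active = fluorescence ratio rise of at least 3 SD of vehicle wells above their mean, in both replicate wells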;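 note: 0% = vehicle mean plus 3 SD and 100% = vehicle minus unstimulated blank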
# KCNQ2 pot confirm – rat KCNQ2 channel potentiator confirmation; shares compounds with KCNQ2 enhance; CHO-KCNQ2 cells, FluxOR thallium flux fluorescence; potentiation, less the hit threshold, % at 10 µM; 68% of 1,200 active; AID 2287;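 active = fluorescence ratio rising 3 SD or more over the vehicle control mean in both replicates, plus primary screen hit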;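 note: peak minus minimum thallium fluorescence divided by baseline after K/Tl stimulus; 0% = vehicle mean plus 3 SD and 100% = vehicle minus unstimulated blank difference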
# Kir2-1 sel – selectivity of KCNQ2 potentiators: effect on mouse Kir2.1 | shares compounds with KCNQ2 enhance | HEK293 Kir2.1, FluxOR thallium flux fluorescence | activity over 3SD threshold, % at 10 µM | 2% of 1,200 active | AID 2345;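 active = fluorescence ratio rise of at least 3 SD above the vehicle-control mean, seen in both replicates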;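 note: 0% = vehicle mean plus 3 SD and 100% = vehicle minus no-stimulus blank window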
# KCNQ2 W236L MoA – KCNQ2 potentiators acting on retigabine-insensitive rat KCNQ2 W236L mutant; CHO KCNQ2-W236L, automated patch clamp current; current increase over 3SD of negative controls (%), stronger effect = higher value, % at 25 µM; 10% of 940 active; shares compounds with KCNQ2 enhance;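 active = current increase at least 3 SD of the untreated controls above them in both duplicate recordings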
# Target sequence (O88943 whole entry W236L, looked up): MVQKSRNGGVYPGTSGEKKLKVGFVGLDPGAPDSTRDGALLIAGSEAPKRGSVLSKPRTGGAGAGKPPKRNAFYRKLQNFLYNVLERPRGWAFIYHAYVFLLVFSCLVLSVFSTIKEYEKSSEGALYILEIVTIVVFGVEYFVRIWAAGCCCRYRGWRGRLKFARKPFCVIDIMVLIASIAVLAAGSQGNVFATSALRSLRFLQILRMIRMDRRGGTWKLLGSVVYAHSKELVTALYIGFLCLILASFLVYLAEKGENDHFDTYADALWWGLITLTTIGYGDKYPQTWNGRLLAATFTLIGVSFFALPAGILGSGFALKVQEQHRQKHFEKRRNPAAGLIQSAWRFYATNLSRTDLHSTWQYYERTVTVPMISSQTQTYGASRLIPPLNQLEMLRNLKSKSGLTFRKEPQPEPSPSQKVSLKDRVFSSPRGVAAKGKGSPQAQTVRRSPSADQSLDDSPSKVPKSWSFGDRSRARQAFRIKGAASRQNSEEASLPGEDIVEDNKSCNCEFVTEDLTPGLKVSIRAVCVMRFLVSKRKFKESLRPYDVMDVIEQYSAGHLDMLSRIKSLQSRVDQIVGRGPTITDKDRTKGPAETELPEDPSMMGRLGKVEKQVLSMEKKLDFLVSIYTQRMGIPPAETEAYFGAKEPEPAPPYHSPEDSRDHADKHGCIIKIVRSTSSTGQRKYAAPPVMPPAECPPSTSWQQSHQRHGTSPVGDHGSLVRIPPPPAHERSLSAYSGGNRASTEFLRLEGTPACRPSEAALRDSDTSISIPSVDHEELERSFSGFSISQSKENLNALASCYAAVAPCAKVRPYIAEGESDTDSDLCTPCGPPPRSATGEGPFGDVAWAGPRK
# Numbers without * were called inactive; i = inactive; . = not tested or not shown. Unless noted, the rule behind the calls is not given here.
SMILES,KCNQ2 enhance,KCNQ2 block,Kir21 conf inh,HEK293 Tl flux,others
O=S(=O)(Nc1nc(-c2sccc2Cl)cs1)c1cc(Cl)ccc1Cl,18.8*,i,i,339.0%*,CHO-K1 Tl ctr=17.3*;KCNQ1 pot spec=-20.6;KCNQ2 pot confirm=149.0*;Kir2-1 sel=-24.8;KCNQ2 W236L MoA=i
Cc1nc(SCC(=O)c2cccs2)c2oc3ccccc3c2n1,6.05*,i,i,i,CHO-K1 Tl ctr=-16.2;KCNQ1 pot spec=-4.2;KCNQ2 pot confirm=-7.3;Kir2-1 sel=-37.5;KCNQ2 W236L MoA=i
Cc1cc(NC(=O)COc2c(C)cccc2C)no1,.,i,.,.,
CCCOc1cccc(C(=O)NC(=S)Nc2cccc(C(F)(F)F)c2)c1,.,i,.,.,
COc1ccccc1N(CC(=O)NCCSCc1ccc(Cl)cc1)S(C)(=O)=O,0.05,i,.,.,
Cn1c(=O)c2c(SCC(=O)N3CCCC3)nc(-c3ccccc3)nc2n(C)c1=O,2.43,i,.,.,
COc1cccc(-c2nc(CCl)cs2)c1OC,.,i,.,.,
CC(=O)N1c2ccc(N=Cc3cc(Br)cc(Br)c3O)cc2CC1C (stereo not given),11.8*,i,i,i,CHO-K1 Tl ctr=-16.5;KCNQ1 pot spec=43.4*;KCNQ2 pot confirm=13.6*;Kir2-1 sel=-33.1;KCNQ2 W236L MoA=i
CCOC(=O)c1[nH]c2ccccc2c1NC(=O)Nc1ccc(OC)cc1,.,i,.,.,
COc1ccc(C(c2nnnn2Cc2ccccc2)N2CCN(c3nc4ccccc4s3)CC2)cc1OC (stereo not given),.,i,.,.,
OCc1cc(C(O)CNCCCCCCOCCCCc2ccccc2)ccc1O (stereo not given),0.73,i,31.5%*,i,
CC(C)C[C@H](NC(=O)N1CCn2c1nc1ccccc12)C(=O)NCC1CCCO1 (stereo not given in full),0.06,i,.,.,
COc1ccc(Cn2nnnc2C(c2cc3cccc(C)c3[nH]c2=O)N2CCOCC2)cc1 (stereo not given),.,i,.,.,
COc1ccccc1N1C(=O)Cc2ccccc2C1=O,.,i,.,.,
O=C(COC(=O)C1CCN(S(=O)(=O)c2ccc3c(c2)OCCO3)CC1)Nc1ccc(C(F)(F)F)cc1,.,i,.,.,
CCC(CC)C1C(C#N)=C(N)Oc2cc(C)oc(=O)c21 (stereo not given),0.34,i,.,.,
Cn1c(CNC(=O)c2ccc(F)cc2)cc2ccccc21,6.55*,i,i,i,CHO-K1 Tl ctr=-0.3;KCNQ1 pot spec=78.4*;KCNQ2 pot confirm=-0.3;Kir2-1 sel=-27.4;KCNQ2 W236L MoA=i
c1ccc(CCN=C2CCCc3c2[nH]c2ccccc32)cc1,.,i,19.5%*,70.5%*,
CC(C)(C)c1ccc(OCCCCCCN2CCNCC2)cc1,.,i,.,.,
CCOC(=O)COc1c(OC)cc(Cl)cc1C1Nc2ccccc2C(=O)N1c1ccc(F)cc1 (stereo not given),.,i,.,.,
CCCCN1CCc2c1nc1ccc(Br)cc1c2N,0.03,i,23.5%*,i,
CC(=O)N1CCN(c2ccccc2NC(=O)COc2ccccc2C)CC1,.,i,.,.,
CCN(CC)C(=O)CSc1nc2ccccc2c(=O)n1-c1cccc(OC)c1,.,i,.,.,
Cc1ccccc1NS(=O)(=O)c1nnc(NC(=O)c2ccccc2C)s1,.,i,.,.,
CN(C)C(=O)c1cn(-c2ccccc2)nc1-c1cccs1,0.55,i,.,.,
SMILES,KCNQ2 enhance,KCNQ2 block,Kir21 conf inh,HEK293 Tl flux,others
CC(C)[C@H](NC(=O)N1CC(=O)Nc2ccccc21)C(=O)N1CCC[C@H]1C(=O)O,0.6,i,.,.,
N=C(N)SCc1cn(-c2ccccc2)nc1-c1ccc(Br)cc1,-12,-12*,13.0%*,56.0%*,KCNQ2 inh conf=i;KCNQ1 spec=i;CHO Tl ctr=i
S=c1nc(C2CCCCC2)n(-c2ccccc2)[nH]1,10.7*,i,i,261.5%*,CHO-K1 Tl ctr=41.7*;KCNQ1 pot spec=-12.0;KCNQ2 pot confirm=22.3*;Kir2-1 sel=-31.9;KCNQ2 W236L MoA=i
COc1cccc(CNS(=O)(=O)c2cc(CN3C(=O)c4cccnc4C3=O)ccc2OC)c1,0.37,i,.,.,
COc1ccc(CNC/C=C/c2ccccc2)cc1,0.18,i,18.0%*,i,
COc1ccccc1C(CNC(=O)C(C)Oc1ccc(Br)cc1)N1CCCC1 (stereo not given),0.14,i,i,i,
CC(=O)Oc1ccc(C(=O)Nc2ccccc2C(=O)Nc2ccc(C(=O)O)cc2)cc1,0.51,i,.,.,
CN1CCN(C(=O)C2=C[C@H](c3csc4ccccc34)C[C@H](OCc3ccc(CO)cc3)O2)CC1,.,i,.,.,
Cc1cc(C)n(/N=C/c2ccccc2O)c(=O)c1,.,i,.,.,
Cc1ccccc1OC(C)C(=O)NCCC1=CCCCC1 (stereo not given),-5.93,-5.93*,37.5%*,i,
COc1ccc(CCC(C)NCc2ccc(C(F)(F)F)cc2)cc1 (stereo not given),2.19,i,.,.,
CC(C)CCn1c2ccccc2c2cc(CC(N)=O)ccc21,0.94,i,i,i,
O=C(CCc1ccccc1)Nc1ccc(NC(=O)c2ccco2)cc1,0.76,i,.,.,
Cc1cc(Br)ccc1OCC(=O)NNC(=O)c1cnccn1,.,i,.,.,
CC(C)c1nc(SCC(=O)NC2CCCC2)c2c(=O)n(C)c(=O)n(C)c2n1,.,i,.,.,
O=C(N/N=C/c1ccc(COc2ccc(Br)cc2)o1)c1ccc2c(c1)OCO2,5.71*,i,i,i,CHO-K1 Tl ctr=-4.6;KCNQ1 pot spec=-27.8;KCNQ2 pot confirm=-11.4;Kir2-1 sel=-29.4
COc1cc(Cl)cc2c1Sc1ccccc1/C2=C/CCN(C)C,-7,-7*,35.5%*,i,
Cc1[nH]n(-c2nc(-c3ccccc3F)cc(=O)[nH]2)c(=O)c1CCO,.,i,.,.,
